The record followed here is PubChem BioAssay (NCATS).

Each structure is given as a SMILES string. Results filed as inconclusive are left out. Where a call stands in place of a potency, no number is given. Calls of active or inactive are those of the source. The call rests on the fitted dose curve; in most records, active means well fitted cell-killing curve with a large enough effect; inconclusive means small, poorly fitted or top-dose-only effect, or effect the other way; inactive means no such curve, though single readings can be large or run the other way.
Potency means the concentration at half of the fitted maximal effect.

A short description of this test: qHTS assay to identify small molecule inhibitors of chordoma cells - UCH-1 (AID 1259355). Further: nearly all actives have a fitted effect of over 55% in size. The following applies: UCH-1 chordoma viability, CellTiter-Glo, 48 h, combination, with auranofin plus four topoisomerase inhibitors; series mostly up to 46.1 µM. The source says:
NIH Chemical Genomics Center [NCGC]
Chordoma is a rare and slow growing tumor that can occur anywhere along the spine, from the base of the skull to the tailbone. Current treatment options for chordoma is surgery and radiation therapy for those who are not candidates for surgery. But chordomas tend to return in the same location or surrounding areas of the original tumor after surgery and/or radiation. Chemotherapy can slow down the progression of the tumor. As chordoma is slow growing, the general cytotoxic agents that kill fast growing cells are ineffective, and some patients have been reported to respond to molecularly targeted drugs.
NCATS Pharmaceutical Collection (NPC) containing approximately 3000 clinically approved and investigational drugs were used to screen at 15 concentrations in a chordoma cell lines, UCH-1, to identify small molecule compounds that can inhibit chordoma cell growth.
NCGC Assay Protocol Summary:
Human chordoma cell line UCH-1 was dispensed at 800 per well in 4uL of culture medium into white solid bottom 1536-well plates (Corning Life Sciences, Corning, NY) using a Multidrop Combi (Thermo Scientific, Waltham, MA) dispenser. The assay plates were incubated at 37 C and 5% CO2 for an overnight, and then 23nL of compounds dissolved in DMSO and positive control were transferred using a Pintool station (Wako, San Diego, CA). Compound treatment was followed by the addition of 1uL of the combination compounds (1uM Auranofin, 500nM each of Camptothecin, Doxorubicin, Rubitecan, and Topotecan) and assay medium to each well of the assay plates using Flying Reagent Dispenser (FRD, Aurora Discovery, San Diego, CA). The assay plates were incubated at 37 C and 5% CO2 for 48hr. Then 5uL of CellTiter-Glo reagent (Promega Corporation, Madison, WI) was added to each well of the assay plates using FRD. After 30min incubation at room temperature, the luminescence signal was quantified using a ViewLux plate reader (PerkinElmer, Shelton, CT).
As for `N=C(N)c1ccc(OCCCCCOc2ccc(C(=N)N)cc2)cc1`, the Potency entry is “inactive”.

With `Cn1c(=O)c2c(ncn2CC(O)CO)n(C)c1=O` (stereo not given), the Potency result was “inactive”. The entry for `CCn1cc(C(=O)O)c(=O)c2cc(F)c(N3CCNCC3)nc21` is “inactive”. Consider `CC(N)C12CC3CC(CC(C3)C1)C2` (stereo not given), for which the Potency entry was “inactive”. The entry for `Cc1onc(-c2ccccc2Cl)c1C(=O)N[C@@H]1C(=O)N2[C@@H]1SC(C)(C)[C@@H]2C(=O)O` is “inactive”. The entry for `NC(=O)N1c2ccccc2CC(=O)c2ccccc21` is “inactive”; for `CCCc1cc(C(N)=S)ccn1` it is “inactive”. The entry for `CN(CCOc1ccc(CC2SC(=O)NC2=O)cc1)c1ccccn1` (stereo not given) is “inactive”; for `CCOC(=O)[C@H](CCc1ccccc1)N[C@H]1CCc2ccccc2N(CC(=O)O)C1=O` it is “inactive”; for `C[C@@H](CN1CC(=O)NC(=O)C1)N1CC(=O)NC(=O)C1` it is “inactive”. As for `COc1cnc(NS(=O)(=O)c2ccc(N)cc2)nc1`, the Potency result was “inactive”. The entry for `COc1cc(NS(=O)(=O)c2ccc(N)cc2)nc(OC)n1` is “inactive”; for `COc1ccc2cc3[n+](cc2c1OC)CCc1cc2c(cc1-3)OCO2` it is “inactive”.

Turning to `O=S(=O)(c1cccc2cnccc12)N1CCCNCC1`, the Potency entry was “inactive”. Under `CCCN[C@H]1CCc2nc(N)sc2C1` stands “inactive”; under `CCN(C)C(=O)Oc1cccc([C@H](C)N(C)C)c1`, “inactive”; under `O=C(O)c1cc(=O)[nH]c(=O)[nH]1`, “inactive”. Under `COc1ncnc(NS(=O)(=O)c2ccc(N)cc2)c1OC` stands “inactive”.

With `CS(=O)(=O)c1ccc([C@@H](O)[C@@H](CO)NC(=O)C(Cl)Cl)cc1`, the Potency entry was “inactive”.

Take `Nc1nc(N)nc(-c2cc(Cl)ccc2Cl)n1`: the Potency result was “inactive”. In the case of `CC(C)(C)NC(=O)[C@H]1CC[C@H]2[C@@H]3CC[C@H]4NC(=O)C=C[C@]4(C)[C@H]3CC[C@]12C`, the Potency entry was “inactive”. For the compound `COc1cc([C@@H]2c3cc4c(cc3[C@H](O)[C@H]3COC(=O)[C@H]23)OCO4)cc(OC)c1OC`, the Potency is 7.9 nM (active). The entry for `COC(=O)Nc1nc2ccc(C(=O)c3ccccc3)cc2[nH]1` is “inactive”.

`CCCCOc1ccc(CC(=O)NO)cc1`: the Potency result was “inactive”.

For `C[C@]12C=CC(=O)C=C1CC[C@@H]1[C@@H]2C(=O)C[C@@]2(C)[C@H]1CC[C@]2(O)C(=O)CO`, the Potency entry was “inactive”. Under `C[C@@H]1CN(c2c(F)c(N)c3c(=O)c(C(=O)O)cn(C4CC4)c3c2F)C[C@H](C)N1` stands “inactive”; under `CCn1cc(C(=O)O)c(=O)c2cc(F)c(N3CCN(C)CC3)cc21`, “inactive”; under `OC(Cn1cncn1)(Cn1cncn1)c1ccc(F)cc1F`, “inactive”.

For `CCc1cc(C(N)=S)ccn1`, the Potency result is “inactive”.

Regarding `O=c1oc2c(O)c(O)cc3c(=O)oc4c(O)c(O)cc1c4c23`, the Potency result is “inactive”. `C#CCN[C@@H]1CCc2ccccc21`: the Potency result was “inactive”. For the compound `O=C(O)c1cn(C2CC2)c2cc(N3CCNCC3)c(F)cc2c1=O`, the Potency entry was “inactive”. `Cc1cccc(Nc2ccncc2S(=O)(=O)NC(=O)NC(C)C)c1`: the Potency entry is “inactive”.

Turning to `CN1CCN(c2c(F)cc3c(=O)c(C(=O)O)cn4c3c2OCN4C)CC1`, the Potency result was “inactive”.

Consider `CCN(CC)CC#CCOC(=O)C(O)(c1ccccc1)C1CCCCC1` (stereo not given), for which the Potency entry was “inactive”. Take `CC(C)NCC(O)c1ccc(NS(C)(=O)=O)cc1` (stereo not given): the Potency result is “inactive”. Under `CCn1cc(C(=O)O)c(=O)c2cc(F)c(N3CCNCC3)cc21` stands “inactive”; under `Cc1noc(NS(=O)(=O)c2ccc(N)cc2)c1C`, “inactive”.

As to `COc1cc2c(Nc3ccc(Br)cc3F)ncnc2cc1OCC1CCN(C)CC1`, the Potency was 5010 nM (active).

As for `S=P(N1CC1)(N1CC1)N1CC1`, the Potency result is “inactive”.
